Data as given in the supplement of paper PMC11732987, “Enantioselective OTUD7B fragment discovery through chemoproteomics screening and high-throughput optimisation” (Communications Chemistry, 2025).

Tests used:
Assay in all cases: log2 ratio of Biotin-Ahx-Ub-VS probe labelling (fragment/DMSO); higher = less target engagement (more negative = stronger competition), active = hit call of the paper (q ≤ 0.05, log2 ratio ≤ -1)
Settings in all cases: compound concentration: 200 uM; treatment time: 3 h
[1] = target: USP9X (UniProt Q93008)
Method in brief: (§1)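 HEK293T lysate in Tris/CHAPS/IGEPAL buffer with protease inhibitors (495 µg per sample) was given fragment at 200 µM or vehicle for 3 h, in triplicate. It then received Biotin-Ahx-Ub-VS at 0.5 µM final for 1 h. Labelled DUBs were NeutrAvidin-enriched, digested with LysC and trypsin, and run by diaPASEF LC-MS/MS. Values are average log2 fragment/vehicle ratios by unpaired t-test on global-median-normalised Spectronaut quantities of proteins with ≥2 unique peptides.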

[2] = target: UniProt O00487
Method in brief: as §1

[3] = target: UniProt O00507
Method in brief: as §1

[4] = target: UniProt P51784
Method in brief: as §1

[5] = target: T1, UniProt Q5T2D3
T1 sequence (whole entry): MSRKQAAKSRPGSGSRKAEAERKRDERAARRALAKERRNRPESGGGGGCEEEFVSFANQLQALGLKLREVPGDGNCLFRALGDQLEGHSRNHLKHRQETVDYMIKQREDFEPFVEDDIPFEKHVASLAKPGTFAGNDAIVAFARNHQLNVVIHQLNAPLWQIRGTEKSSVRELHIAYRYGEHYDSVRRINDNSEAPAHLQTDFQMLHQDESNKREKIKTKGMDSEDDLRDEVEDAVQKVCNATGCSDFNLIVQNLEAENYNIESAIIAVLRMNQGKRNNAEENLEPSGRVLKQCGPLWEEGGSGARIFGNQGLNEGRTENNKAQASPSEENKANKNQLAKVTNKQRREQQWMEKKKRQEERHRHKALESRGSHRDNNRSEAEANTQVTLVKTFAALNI
Method in brief: as §1

[6] = target: T2, UniProt Q8TE49
T2 sequence (whole entry): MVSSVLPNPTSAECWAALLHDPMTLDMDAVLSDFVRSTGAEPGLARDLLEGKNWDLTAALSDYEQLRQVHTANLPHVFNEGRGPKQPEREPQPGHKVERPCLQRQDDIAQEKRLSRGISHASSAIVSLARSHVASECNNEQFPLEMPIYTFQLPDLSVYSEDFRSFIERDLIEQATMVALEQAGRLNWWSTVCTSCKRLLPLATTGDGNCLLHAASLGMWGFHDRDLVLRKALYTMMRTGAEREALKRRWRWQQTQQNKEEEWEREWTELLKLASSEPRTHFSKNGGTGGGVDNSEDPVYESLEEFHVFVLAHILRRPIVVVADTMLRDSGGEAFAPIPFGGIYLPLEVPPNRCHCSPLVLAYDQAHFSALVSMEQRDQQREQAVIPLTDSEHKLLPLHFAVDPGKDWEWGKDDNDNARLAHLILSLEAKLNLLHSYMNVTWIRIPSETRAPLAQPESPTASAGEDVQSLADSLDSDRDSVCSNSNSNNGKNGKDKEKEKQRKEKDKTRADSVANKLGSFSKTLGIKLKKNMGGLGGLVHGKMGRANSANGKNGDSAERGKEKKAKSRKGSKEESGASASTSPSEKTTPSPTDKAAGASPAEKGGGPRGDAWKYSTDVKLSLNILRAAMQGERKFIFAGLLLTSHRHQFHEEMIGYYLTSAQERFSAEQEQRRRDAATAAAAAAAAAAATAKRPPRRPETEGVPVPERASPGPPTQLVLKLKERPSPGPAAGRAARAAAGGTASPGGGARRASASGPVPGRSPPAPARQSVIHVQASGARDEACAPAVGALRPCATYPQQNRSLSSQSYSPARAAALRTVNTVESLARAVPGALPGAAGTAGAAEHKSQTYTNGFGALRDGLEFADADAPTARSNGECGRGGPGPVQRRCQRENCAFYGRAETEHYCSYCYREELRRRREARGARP
Method in brief: as §1

[7] = target: T3, UniProt Q9P2H5
T3 sequence (whole entry): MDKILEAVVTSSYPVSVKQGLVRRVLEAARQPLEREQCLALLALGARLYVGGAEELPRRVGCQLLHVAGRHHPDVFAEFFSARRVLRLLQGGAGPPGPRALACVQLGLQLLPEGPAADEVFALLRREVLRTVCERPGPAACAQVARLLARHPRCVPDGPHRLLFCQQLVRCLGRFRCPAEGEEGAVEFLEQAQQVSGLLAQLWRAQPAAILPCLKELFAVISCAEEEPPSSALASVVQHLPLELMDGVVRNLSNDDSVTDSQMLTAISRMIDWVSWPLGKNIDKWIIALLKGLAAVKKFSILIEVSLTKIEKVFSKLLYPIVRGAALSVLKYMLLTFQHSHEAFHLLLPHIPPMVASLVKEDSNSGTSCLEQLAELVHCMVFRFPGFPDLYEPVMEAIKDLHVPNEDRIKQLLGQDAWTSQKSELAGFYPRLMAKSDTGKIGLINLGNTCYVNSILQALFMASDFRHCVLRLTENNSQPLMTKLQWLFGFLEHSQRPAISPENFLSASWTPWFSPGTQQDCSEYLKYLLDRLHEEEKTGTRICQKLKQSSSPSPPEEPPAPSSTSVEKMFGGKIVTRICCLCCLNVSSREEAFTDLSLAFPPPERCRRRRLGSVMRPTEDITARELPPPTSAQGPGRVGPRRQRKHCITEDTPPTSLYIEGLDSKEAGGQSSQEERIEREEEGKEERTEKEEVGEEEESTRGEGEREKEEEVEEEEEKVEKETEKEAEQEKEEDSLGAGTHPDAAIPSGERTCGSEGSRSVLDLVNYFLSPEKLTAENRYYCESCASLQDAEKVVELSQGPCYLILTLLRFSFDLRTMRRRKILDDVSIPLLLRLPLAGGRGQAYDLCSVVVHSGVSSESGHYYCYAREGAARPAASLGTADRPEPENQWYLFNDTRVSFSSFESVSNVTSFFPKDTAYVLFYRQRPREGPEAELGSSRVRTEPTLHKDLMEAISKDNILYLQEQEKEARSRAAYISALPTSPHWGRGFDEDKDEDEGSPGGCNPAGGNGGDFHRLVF
Method in brief: as §1

[8] = target: T4, UniProt Q9UGI0
T4 sequence (whole entry): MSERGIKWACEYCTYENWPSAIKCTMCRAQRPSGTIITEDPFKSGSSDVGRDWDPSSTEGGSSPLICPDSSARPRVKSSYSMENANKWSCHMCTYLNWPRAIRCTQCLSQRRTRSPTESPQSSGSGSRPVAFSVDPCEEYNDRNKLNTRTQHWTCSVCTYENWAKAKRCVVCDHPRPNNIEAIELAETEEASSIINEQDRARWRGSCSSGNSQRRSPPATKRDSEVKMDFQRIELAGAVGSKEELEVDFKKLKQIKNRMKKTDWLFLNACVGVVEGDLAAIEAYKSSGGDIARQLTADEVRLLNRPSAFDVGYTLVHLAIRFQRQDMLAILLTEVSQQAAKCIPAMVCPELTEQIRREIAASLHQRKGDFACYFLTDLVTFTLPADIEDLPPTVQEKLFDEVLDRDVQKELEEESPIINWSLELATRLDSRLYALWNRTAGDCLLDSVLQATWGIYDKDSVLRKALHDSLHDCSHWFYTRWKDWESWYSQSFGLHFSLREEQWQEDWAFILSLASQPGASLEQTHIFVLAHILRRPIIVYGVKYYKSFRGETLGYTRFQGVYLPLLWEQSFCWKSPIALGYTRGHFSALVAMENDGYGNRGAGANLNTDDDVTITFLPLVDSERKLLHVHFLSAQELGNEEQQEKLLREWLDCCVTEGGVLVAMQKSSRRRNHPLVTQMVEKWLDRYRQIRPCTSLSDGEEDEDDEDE
Method in brief: as §1

[9] = target: T5, YOD1 (UniProt Q5VVQ6)
T5 sequence (whole entry): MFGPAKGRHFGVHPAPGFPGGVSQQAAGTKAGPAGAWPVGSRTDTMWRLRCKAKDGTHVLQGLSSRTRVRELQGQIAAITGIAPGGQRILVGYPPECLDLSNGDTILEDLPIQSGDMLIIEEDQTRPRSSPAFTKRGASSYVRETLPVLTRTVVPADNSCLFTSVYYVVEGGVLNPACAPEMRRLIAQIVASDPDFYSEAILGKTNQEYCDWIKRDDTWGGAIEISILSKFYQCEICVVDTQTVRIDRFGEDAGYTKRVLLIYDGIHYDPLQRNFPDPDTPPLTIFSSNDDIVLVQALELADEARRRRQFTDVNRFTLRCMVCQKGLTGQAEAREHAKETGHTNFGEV
Method in brief: as §1

Measured: log2 ratio of Biotin-Ahx-Ub-VS probe labelling

Sequence of USP9X (Q93008 whole entry, the tested form may be a part): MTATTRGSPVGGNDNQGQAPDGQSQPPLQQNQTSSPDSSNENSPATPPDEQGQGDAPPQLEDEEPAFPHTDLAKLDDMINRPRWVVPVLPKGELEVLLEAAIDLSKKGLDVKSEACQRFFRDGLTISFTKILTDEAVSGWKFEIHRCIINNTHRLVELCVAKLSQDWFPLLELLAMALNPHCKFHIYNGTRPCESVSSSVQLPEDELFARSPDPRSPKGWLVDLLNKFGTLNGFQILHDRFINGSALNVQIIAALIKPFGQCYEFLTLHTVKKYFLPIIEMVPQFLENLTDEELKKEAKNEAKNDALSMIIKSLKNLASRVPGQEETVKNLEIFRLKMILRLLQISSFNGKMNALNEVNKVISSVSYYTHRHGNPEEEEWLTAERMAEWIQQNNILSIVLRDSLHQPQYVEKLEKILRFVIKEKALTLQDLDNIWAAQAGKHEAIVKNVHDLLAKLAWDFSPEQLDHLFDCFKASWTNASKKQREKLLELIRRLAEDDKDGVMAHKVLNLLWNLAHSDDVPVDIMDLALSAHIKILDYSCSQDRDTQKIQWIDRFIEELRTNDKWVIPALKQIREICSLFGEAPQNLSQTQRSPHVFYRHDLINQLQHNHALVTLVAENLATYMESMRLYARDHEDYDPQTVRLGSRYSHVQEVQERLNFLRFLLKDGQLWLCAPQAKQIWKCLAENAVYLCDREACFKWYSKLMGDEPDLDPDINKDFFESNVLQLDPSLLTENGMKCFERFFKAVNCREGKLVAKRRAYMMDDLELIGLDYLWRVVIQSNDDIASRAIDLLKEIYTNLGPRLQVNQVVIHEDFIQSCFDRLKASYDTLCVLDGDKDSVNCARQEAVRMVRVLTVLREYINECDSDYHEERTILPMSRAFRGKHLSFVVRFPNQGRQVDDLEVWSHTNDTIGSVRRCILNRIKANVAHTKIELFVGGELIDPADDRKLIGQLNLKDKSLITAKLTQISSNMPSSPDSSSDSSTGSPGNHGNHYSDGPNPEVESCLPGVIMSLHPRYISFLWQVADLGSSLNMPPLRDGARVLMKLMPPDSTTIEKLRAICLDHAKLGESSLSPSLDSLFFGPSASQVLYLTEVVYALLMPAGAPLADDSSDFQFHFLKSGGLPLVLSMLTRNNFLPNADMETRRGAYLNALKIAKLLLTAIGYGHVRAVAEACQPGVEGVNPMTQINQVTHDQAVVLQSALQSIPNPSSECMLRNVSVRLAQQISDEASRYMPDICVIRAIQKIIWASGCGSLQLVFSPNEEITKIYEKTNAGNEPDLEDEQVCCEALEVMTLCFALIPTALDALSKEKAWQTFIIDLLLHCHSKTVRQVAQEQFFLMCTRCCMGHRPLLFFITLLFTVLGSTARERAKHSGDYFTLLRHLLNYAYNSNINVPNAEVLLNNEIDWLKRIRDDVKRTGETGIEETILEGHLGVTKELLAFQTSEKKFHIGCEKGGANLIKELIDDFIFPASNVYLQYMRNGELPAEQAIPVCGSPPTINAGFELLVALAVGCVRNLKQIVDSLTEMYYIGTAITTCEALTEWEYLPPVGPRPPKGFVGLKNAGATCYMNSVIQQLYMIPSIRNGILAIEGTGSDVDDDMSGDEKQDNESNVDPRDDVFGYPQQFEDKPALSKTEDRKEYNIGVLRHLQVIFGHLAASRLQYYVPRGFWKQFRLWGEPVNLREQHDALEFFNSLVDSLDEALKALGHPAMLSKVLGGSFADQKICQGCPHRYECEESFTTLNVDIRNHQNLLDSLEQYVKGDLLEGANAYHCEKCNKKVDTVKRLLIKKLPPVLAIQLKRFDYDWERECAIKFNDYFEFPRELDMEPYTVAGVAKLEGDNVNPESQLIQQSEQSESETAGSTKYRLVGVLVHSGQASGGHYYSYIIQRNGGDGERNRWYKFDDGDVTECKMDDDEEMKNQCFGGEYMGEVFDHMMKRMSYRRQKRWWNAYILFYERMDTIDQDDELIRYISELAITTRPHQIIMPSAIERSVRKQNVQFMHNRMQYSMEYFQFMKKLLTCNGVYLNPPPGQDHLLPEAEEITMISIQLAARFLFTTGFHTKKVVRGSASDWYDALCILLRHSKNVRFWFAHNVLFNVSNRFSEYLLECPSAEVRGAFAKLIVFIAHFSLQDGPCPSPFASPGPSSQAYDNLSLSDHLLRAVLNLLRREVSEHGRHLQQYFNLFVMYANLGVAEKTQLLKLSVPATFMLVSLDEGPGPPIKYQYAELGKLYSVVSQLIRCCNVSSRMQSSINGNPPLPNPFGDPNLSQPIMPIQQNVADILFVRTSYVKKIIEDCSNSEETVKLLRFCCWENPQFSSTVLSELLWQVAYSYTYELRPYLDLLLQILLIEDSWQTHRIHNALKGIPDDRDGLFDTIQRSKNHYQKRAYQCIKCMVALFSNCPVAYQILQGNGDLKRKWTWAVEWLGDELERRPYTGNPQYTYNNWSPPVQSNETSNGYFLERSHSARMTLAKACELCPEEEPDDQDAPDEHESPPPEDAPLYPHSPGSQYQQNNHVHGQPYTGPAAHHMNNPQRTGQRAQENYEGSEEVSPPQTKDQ
Sequence of UniProt O00507 (O00507 whole entry): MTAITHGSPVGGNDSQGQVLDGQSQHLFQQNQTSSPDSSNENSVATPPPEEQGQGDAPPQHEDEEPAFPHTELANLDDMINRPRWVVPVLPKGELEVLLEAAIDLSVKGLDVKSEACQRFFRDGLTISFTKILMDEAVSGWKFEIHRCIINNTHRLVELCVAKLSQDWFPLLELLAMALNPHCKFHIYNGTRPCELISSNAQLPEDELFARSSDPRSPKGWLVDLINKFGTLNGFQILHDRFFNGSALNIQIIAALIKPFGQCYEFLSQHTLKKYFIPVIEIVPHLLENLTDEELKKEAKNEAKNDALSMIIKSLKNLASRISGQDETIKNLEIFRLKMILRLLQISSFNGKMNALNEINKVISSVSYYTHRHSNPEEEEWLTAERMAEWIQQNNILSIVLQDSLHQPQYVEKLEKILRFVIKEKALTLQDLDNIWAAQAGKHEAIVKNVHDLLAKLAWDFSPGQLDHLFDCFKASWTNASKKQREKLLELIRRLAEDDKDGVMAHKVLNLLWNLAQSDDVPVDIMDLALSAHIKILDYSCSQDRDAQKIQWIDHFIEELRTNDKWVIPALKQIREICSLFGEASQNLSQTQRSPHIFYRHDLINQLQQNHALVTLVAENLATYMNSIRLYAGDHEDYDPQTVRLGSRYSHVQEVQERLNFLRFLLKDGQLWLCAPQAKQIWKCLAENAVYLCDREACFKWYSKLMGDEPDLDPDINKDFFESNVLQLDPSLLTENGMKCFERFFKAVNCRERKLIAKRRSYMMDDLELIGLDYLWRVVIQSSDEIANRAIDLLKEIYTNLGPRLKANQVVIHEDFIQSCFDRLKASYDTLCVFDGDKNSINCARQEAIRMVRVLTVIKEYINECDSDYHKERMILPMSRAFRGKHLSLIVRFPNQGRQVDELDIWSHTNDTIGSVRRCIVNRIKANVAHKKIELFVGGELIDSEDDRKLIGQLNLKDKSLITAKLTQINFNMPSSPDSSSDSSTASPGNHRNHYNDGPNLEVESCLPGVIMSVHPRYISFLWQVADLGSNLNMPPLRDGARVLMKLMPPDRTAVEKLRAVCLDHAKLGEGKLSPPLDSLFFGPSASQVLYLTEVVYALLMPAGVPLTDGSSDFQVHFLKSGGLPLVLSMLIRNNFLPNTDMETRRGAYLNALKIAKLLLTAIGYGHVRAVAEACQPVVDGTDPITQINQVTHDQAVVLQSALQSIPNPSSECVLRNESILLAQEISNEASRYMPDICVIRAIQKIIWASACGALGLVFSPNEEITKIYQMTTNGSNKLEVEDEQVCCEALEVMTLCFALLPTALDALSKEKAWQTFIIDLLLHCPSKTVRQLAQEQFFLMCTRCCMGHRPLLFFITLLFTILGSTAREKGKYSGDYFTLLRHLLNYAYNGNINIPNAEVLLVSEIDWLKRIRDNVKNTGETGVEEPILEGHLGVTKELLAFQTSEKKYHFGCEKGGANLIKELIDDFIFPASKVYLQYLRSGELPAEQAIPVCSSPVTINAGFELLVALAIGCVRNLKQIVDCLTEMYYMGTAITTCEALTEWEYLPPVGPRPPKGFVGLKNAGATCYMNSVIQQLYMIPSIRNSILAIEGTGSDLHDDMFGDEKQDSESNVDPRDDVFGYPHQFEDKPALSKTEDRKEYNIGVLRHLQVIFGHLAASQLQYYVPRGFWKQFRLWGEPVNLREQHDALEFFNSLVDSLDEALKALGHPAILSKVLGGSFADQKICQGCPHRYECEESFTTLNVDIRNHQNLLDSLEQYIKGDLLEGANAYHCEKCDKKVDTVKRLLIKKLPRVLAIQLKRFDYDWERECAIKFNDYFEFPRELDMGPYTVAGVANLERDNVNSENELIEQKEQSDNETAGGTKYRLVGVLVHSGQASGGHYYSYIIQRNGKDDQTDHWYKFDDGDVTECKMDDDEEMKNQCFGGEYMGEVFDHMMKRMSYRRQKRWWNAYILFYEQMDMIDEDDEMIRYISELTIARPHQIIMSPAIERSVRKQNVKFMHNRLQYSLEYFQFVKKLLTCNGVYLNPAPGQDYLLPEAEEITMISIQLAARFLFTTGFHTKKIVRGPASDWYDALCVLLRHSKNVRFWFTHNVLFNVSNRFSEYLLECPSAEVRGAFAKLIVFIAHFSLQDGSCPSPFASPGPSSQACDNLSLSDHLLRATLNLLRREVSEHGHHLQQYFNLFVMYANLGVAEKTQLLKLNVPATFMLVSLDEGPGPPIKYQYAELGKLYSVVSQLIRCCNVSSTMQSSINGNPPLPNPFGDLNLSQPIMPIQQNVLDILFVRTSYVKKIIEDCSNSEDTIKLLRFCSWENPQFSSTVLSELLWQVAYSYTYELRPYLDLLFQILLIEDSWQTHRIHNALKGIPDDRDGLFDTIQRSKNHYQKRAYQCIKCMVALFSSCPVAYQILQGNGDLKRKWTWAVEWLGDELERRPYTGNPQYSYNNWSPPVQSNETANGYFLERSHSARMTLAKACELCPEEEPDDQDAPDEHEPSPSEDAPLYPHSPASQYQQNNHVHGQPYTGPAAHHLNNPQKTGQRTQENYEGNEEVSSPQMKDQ

Cc1ncc2c(n1)CCN(C(=O)CCl)C2
inactive: [1] -0.246 | [2] 0.0218 | [3] 0.136 | [4] 0.000874 | [5] -0.239 | [6] -0.624 | [7] -0.422 | [8] -0.458 | [9] 0.165
